# From PubChem BioAssay (EPA / NIEHS)
# Active and inactive are the calls of the source. The calls were made as follows: active = hit-call score of the fitted dose curve at least 0.9, where 1 is the maximum; inactive = score below 0.9.
# Read-out: BCL2L11 (gene 10018)
# Assay: LTEA_HepaRG_BCL2L11: Life Technologies and Expression Analysis (LTEA) Assay for Bcl-2 (BCL2L11) gene using HepaRG (AID 2283473)
# Conditions: mRNA level, 48 h; actives raise or lower the signal
# Procedure: LTEA_HepaRG is a cell based, multiplexed-readout assay that uses HepaRG, a human liver cell line, with measurements taken at 48 hours after chemical dosing on a 96-well plate.LTEA_HepaRG_BCL2L11 is one of 102 assay component(s) measured in the LTEA HepaRG cell culture assay. It is a marker of Cell proliferation, survival, death.Data from the assay component LTEA_HepaRG_BCL2L11 was analyzed into 1 endpoint. This assay endpoint, LTEA_HepaRG_BCL2L11, was analyzed with bidirectional fitting relative to DMSO as the negative control and baseline of activity. Using a type of inducible reporter, measures of mRNA induction for gain or loss-of-signal activity can be used to understand regulation of transcription factor activity. To generalize the intended target to other relatable targets, this assay endpoint is annotated to the cell cycle intended target family, where the subfamily is Cell proliferation, survival, death.
# A total of 1060 chemcials from the ToxCast library were tested in eight-point concentration-response experiments. Cell culture and cytotoxicity assays were conducted at Thermo Fisher Scientific's Custom Services facility (Madison, WI). A single lot of human HepaRG cells (Thermo Fisher Scientific, Frederick, MD) was used for the cell culture experiments. 96-well format collagen type I coated plates of human HepaRG cells were prepared using established methods. Briefly, cryopreserved HepaRG cells were thawed, plated at a density of approximately 100,000 cells/well in HepaRG Thaw, Plate, and General Purpose media (HPRG770, Thermo Fisher Scientific), and incubated for 48 hours. 0.5% DMSO was selected as vehicle control to balance the requisite need of DMSO in HepaRG cultures to maintain differentiation (for example, baseline metabolism, proportions of hepatocytes vs. cholangiocytes), while enabling further hepatic receptor pathway activation (for example, PXR and CAR) in response to chemical exposure. 48 hours after plating, the culture medium was replaced with HepaRG Serum-Free Incudtion Media. Cells were exposed to each test chemical in duplicate and maintained in CO2 incubators for another 48 hours. Chemical plates were thawed to room temperature and 200x concentrations of treatment groups were prepared. 8-point conentration-reponse curves were made with the highest exposure at 100 uM, followed by half-log dilutions, all in 0.5% DMSO. Each test plate contained variouse controls, induction positive controls (1mM phenobarbital), cytotoxicity positive controls ([…] aflatoxin B1), vehicle controls (0.5% DMSO), and total lysis controls (0.5% DMSO). Cell morphology images were taken using an Essen IncuCyte FLR automated microscope, with six 96-well plates imaged in about 24 minutes. Images were captured and exported and JPEG files. Spent culture media was transfered to black-well plates for the LDH assay, and remaining media was sorted at -80 C for later use. Cells were treated with RLT buffer and frozen until shipped for gene expression analysis. Total RNA was isolated from the cell suspension in 75 uL of Buffer RLT (Qiagen, Germantown, MD 20874) by Quintiles/Expression Analysis (Durham, NC) using a custom isolation procedure. Total RNA from each plate well was transferred to a preamplification plate. Fluidigm's 96.96 Dynamic ArrayTM (Fluidigm, Amsterdam, the Netherlands) technology was used for gene expression analyses by quantitative reverse transcription polymerase chain reaction (qRT-PCR, performed by Quintiles/Expression Analysis, Durham, NC)89. Standard TaqManTM Assays (Applied Biosystems/ThermoFisher Scientific, Foster City, CA) were used to assess the expression of 93 genes selected based on their selectivity and sensitivity to important hepatic receptors known to be modulated by environmental chemicals; importance in human hepatocyte functionality; and hepatotoxicity. […]
SMILES,outcome,AC50
CC(C)(OO)c1ccccc1,inactive,–
CCOP(=S)(OCC)Oc1nc(Cl)c(Cl)cc1Cl,inactive,–
CN(C)N=O,inactive,–
Cn1sc(Cl)cc1=O,inactive,–
Oc1cccc2cccnc12,inactive,–
C=CC(=O)OCCCCCC(C)C,inactive,–
ClC1(Cl)C2(Cl)C3(Cl)C4(Cl)C(Cl)(Cl)C5(Cl)C3(Cl)C1(Cl)C5(Cl)C24Cl (stereo unspecified),inactive,–
C[C@]12CCC(=O)C[C@@H]1CC[C@@H]1[C@@H]2CC[C@]2(C)[C@@H](O)CC[C@@H]12,inactive,–
ClCC(Cl)CCl,inactive,–
CCN1CCC2(CC1)COc1cc3c(cc12)N(C(=O)c1ccc(-c2ccc(-c4nnc(C)o4)cc2C)cc1)CC3,inactive,–
CC(C)(C)CC(C)(C)c1ccc(O)cc1,inactive,–
Cc1ccccc1N,inactive,–
CCOP(=S)(OCC)SCSP(=S)(OCC)OCC,–,0.228 µM (active)
COc1cc(-c2ccc(N)c(OC)c2)ccc1N,inactive,–
O=[N+]([O-])c1ccc(O)c([N+](=O)[O-])c1,–,13.1 µM (active)
O=C(O)C(Cl)(Cl)Cl,inactive,–

SMILES,outcome,AC50
C=C(C)C(=O)[O][Sn]([CH2]CCC)([CH2]CCC)[CH2]CCC,–,88.3 µM (active)
CC(=O)[O][Hg][c]1ccccc1,–,11.9 µM (active)
CCC(C)(C)c1ccc(O)c(C(C)(C)CC)c1,inactive,–
NC(=O)O,inactive,–
CC(C)(c1ccccc1)c1ccc(O)c(C(C)(C)c2ccccc2)c1,inactive,–
CC(C)(C)c1cc(O)ccc1O,inactive,–
O=c1[nH]c(=O)[nH]c(=O)[nH]1,inactive,–
O=C(O)C(F)(F)C(F)(F)C(F)(F)C(F)(F)C(F)(F)C(F)(F)C(F)(F)C(F)(F)C(F)(F)C(F)(F)F,–,47.8 µM (active)
CCCCCCCCc1ccc(O)cc1,inactive,–
C[C@@H]1C[C@@H]([C@H](O)CC2CC(=O)NC(=O)C2)C(=O)[C@@H](C)C1,inactive,–
O=C1C2(Cl)C3(Cl)C4(Cl)C(Cl)(Cl)C5(Cl)C3(Cl)C1(Cl)C5(Cl)C24Cl (stereo unspecified),inactive,–
O=C(Nc1ccc2[nH]ccc2c1)c1cc2cc(F)ccc2n1Cc1cccc(F)c1,–,12.4 µM (active)
O=C(O)C(F)(F)C(F)(F)C(F)(F)C(F)(F)C(F)(F)C(F)(F)F,inactive,–
CCC(=O)C(CC(C)N(C)C)(c1ccccc1)c1ccccc1 (stereo unspecified),inactive,–
CC12CC1(C)C(=O)N(c1cc(Cl)cc(Cl)c1)C2=O (stereo unspecified),inactive,–
